Source: PubChem BioAssay AID1159580 (chemical genetic matrix, 2015)
Where “and” joins values, the source holds several entries; their conditions need not be identical. Identical values can stand only once. Screen size: about 5,500 compounds; about 2,000 (36%) were called active. Not shown: some 18% with an inconclusive outcome. Rule as the data show it: active = normalized growth mostly below about 0.91 (no sharp cut-off); inconclusive = no clear call, values can overlap the other calls; inactive = mostly above about 0.92. This is one part of the list.

Assay: chemical genetic growth profiling, strain panel (AID 1159580);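 also: tested at 20 µM; growth read once vehicle control cultures reached saturation at 30 °C; 1 = growth at the plate median or of vehicle wells; lower values mean less growth of the strain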
Conditions: S. cerevisiae deletion strains, growth OD

Measured: normalized growth

C[C@]12CCC3C(CC[C@H]4CC(=O)CC[C@]34C)C1CCC2=O (some centres not stated)
active: locus YAL021C, strain ccr4, stronger effect = lower value 0.737 | locus YBR009C, strain hhf1, stronger effect = lower value 0.79 | locus YBR021W, strain FUR4, stronger effect = lower value 0.781 | locus YCL011C, strain gbp2, stronger effect = lower value 0.86 | locus YDL035C, strain GPR1, stronger effect = lower value 0.787 | locus YDL192W, strain arf1, stronger effect = lower value 0.866 | locus YDR137W, strain rgp1, stronger effect = lower value 0.549 | locus YDR159W, strain sac3, stronger effect = lower value 0.799 | locus YDR162C, strain NBP2, stronger effect = lower value 0.408 | locus YDR195W, strain ref2 1.28 [resistant] | locus YDR318W, strain mcm21, stronger effect = lower value 0.895 | locus YDR388W, stronger effect = lower value 0.86 | locus YDR392W, strain spt3, stronger effect = lower value 0.495 | locus YDR502C, strain sam2, stronger effect = lower value 0.835 | locus YEL003W, strain gim4, stronger effect = lower value 0.774 | locus YER155C, strain BEM2 (second series), stronger effect = lower value 0.753 | locus YGL173C, strain kem1, stronger effect = lower value 0.821 | locus YGL240W, strain doc1, stronger effect = lower value 0.768 | locus YGR135W, strain pre9, stronger effect = lower value 0.856 | locus YGR252W, strain gcn5, stronger effect = lower value 0.692 | locus YHR142W, strain chs7, stronger effect = lower value 0.803 | locus YIL066C, strain RNR3, stronger effect = lower value 0.795 | locus YJL095W, strain BCK1 (second series), stronger effect = lower value 0.632 | locus YJL129C, strain trk1, stronger effect = lower value 0.851 | locus YJL164C, strain tpk1, stronger effect = lower value 0.847 | locus YJL166W, strain qcr8, stronger effect = lower value 0.815 | locus YJL187C, strain SWE1, stronger effect = lower value 0.923 | locus YKR001C, strain vps1, stronger effect = lower value 0.86 | locus YLL026W, stronger effect = lower value 0.928 | locus YLR027C, strain aat2, stronger effect = lower value 0.875 | locus YLR039C, strain RIC1, stronger effect = lower value 0.504 | locus YLR221C, strain rsa3, stronger effect = lower value 0.796 | locus YLR262C, strain YPT6 (second series), stronger effect = lower value 0.471 | locus YLR262C, strain YPT6, stronger effect = lower value 0.487 | locus YLR320W, strain mms22, stronger effect = lower value 0.595 | locus YLR342W, strain FKS1 (second series), stronger effect = lower value 0.718 | locus YLR418C, strain cdc73, stronger effect = lower value 0.701 | locus YML032C, strain rad52, stronger effect = lower value 0.82 | locus YML120C, strain ndi1, stronger effect = lower value 0.853 | locus YMR058W, strain fet3, stronger effect = lower value 0.872 | locus YMR205C, strain PFK2, stronger effect = lower value 0.726 | locus YMR223W, strain ubp8, stronger effect = lower value 0.864 | locus YNL071W, strain lat1, stronger effect = lower value 0.563 | locus YNL250W, strain rad50, stronger effect = lower value 0.894 | locus YNL271C, strain bni1, stronger effect = lower value 0.893 | locus YNL298W, strain CLA4, stronger effect = lower value 0.821 | locus YNL307C, strain MCK1, stronger effect = lower value 0.723 | locus YNR052C, strain pop2, stronger effect = lower value 0.648 | locus YOL006C, strain TOP1, stronger effect = lower value 0.529 | locus YOR001W, strain rrp6, stronger effect = lower value 0.833 | locus YOR106W, strain vam3, stronger effect = lower value 0.766 | locus YOR184W, strain ser1, stronger effect = lower value 0.658 | locus YOR270C, strain vph1, stronger effect = lower value 0.634 | locus YPL051W, strain arl3, stronger effect = lower value 0.865 | locus YPL078C, strain atp4, stronger effect = lower value 0.886 | locus YPR163C, strain tif3, stronger effect = lower value 0.884
inactive: locus YAL026C, strain drs2, stronger effect = lower value 0.949 | locus YAL030W, strain snc1, stronger effect = lower value 0.938 | locus YBL061C, strain skt5, stronger effect = lower value 0.987 | locus YBR023C, strain chs3, stronger effect = lower value 0.942 | locus YBR171W, strain sec66, stronger effect = lower value 1 | locus YBR229C, strain ROT2, stronger effect = lower value 0.964 | locus YBR231C, strain swc5, stronger effect = lower value 0.999 | locus YBR279W, strain paf1, stronger effect = lower value 0.983 | locus YCL016C, strain dcc1, stronger effect = lower value 0.94 | locus YCL029C, strain bik1, stronger effect = lower value 0.948 | locus YCL069W, strain vba3, stronger effect = lower value 0.979 | locus YCR088W, strain abp1, stronger effect = lower value 1.03 | locus YDL005C, strain med2, stronger effect = lower value 1.03 | locus YDL040C, strain nat1, stronger effect = lower value 1.03 | locus YDL074C, strain BRE1, stronger effect = lower value 0.795 | locus YDL101C, strain DUN1, stronger effect = lower value 0.978 | locus YDL185W, strain tfp1, stronger effect = lower value 0.932 | locus YDR001C, strain nth1, stronger effect = lower value 1.03 | locus YDR069C, strain doa4, stronger effect = lower value 0.942 | locus YDR101C, strain arx1, stronger effect = lower value 0.947 | locus YDR150W, strain NUM1, stronger effect = lower value 1.01 | locus YDR297W, strain sur2, stronger effect = lower value 0.939 | locus YDR334W, strain swr1, stronger effect = lower value 1.05 | locus YDR335W, strain msn5, stronger effect = lower value 0.932 | locus YEL037C, strain rad23, stronger effect = lower value 1.01 | locus YEL061C, strain CIN8 (second series), stronger effect = lower value 1.01 | locus YEL061C, strain CIN8, stronger effect = lower value 0.994 | locus YER015W, strain faa2, stronger effect = lower value 0.985 | locus YER016W, strain bim1, stronger effect = lower value 0.998 | locus YER110C, stronger effect = lower value 0.958 | locus YER111C, strain swi4, stronger effect = lower value 0.998 | locus YER155C, strain BEM2, stronger effect = lower value 1.04 | locus YER167W, strain BCK2, stronger effect = lower value 0.966 | locus YFR010W, strain ubp6, stronger effect = lower value 0.973 | locus YGL078C, strain dbp3, stronger effect = lower value 0.943 | locus YGL086W, strain mad1, stronger effect = lower value 0.971 | locus YGL167C, strain pmr1, stronger effect = lower value 1.02 | locus YGL227W, strain vid30, stronger effect = lower value 1.08 | locus YGL248W, strain PDE1, stronger effect = lower value 0.912 | locus YGL253W, strain hxk2, stronger effect = lower value 0.92 | locus YHR013C, strain ard1, stronger effect = lower value 0.978 | locus YHR027C, strain rpn1, stronger effect = lower value 0.985 | locus YHR030C, strain SLT2, stronger effect = lower value 0.974 and 0.898 | locus YHR079C, strain IRE1 (second series), stronger effect = lower value 0.991 | locus YHR079C, strain IRE1, stronger effect = lower value 0.901 | locus YHR094C, strain hxt1, stronger effect = lower value 0.997 | locus YHR129C, strain ARP1, stronger effect = lower value 0.96 | locus YHR200W, strain rpn10, stronger effect = lower value 0.928 | locus YIL073C, strain SPO22, stronger effect = lower value 0.782 | locus YIL125W, strain kgd1, stronger effect = lower value 0.989 | locus YIR030C, strain dcg1, stronger effect = lower value 0.976 | locus YJL092W, strain hpr5, stronger effect = lower value 0.978 | locus YJL115W, strain asf1, stronger effect = lower value 1.01 | locus YJL134W, strain LCB3, stronger effect = lower value 1.01 | locus YJL154C, strain vps35, stronger effect = lower value 1.03 | locus YJL168C, strain set2, stronger effect = lower value 1 | locus YJL187C, strain SWE1 (second series), stronger effect = lower value 0.92 | locus YJR043C, strain POL32, stronger effect = lower value 0.883 | locus YJR066W, strain TOR1, stronger effect = lower value 0.881 | locus YKL009W, strain mrt4, stronger effect = lower value 0.906 | locus YKL068W, stronger effect = lower value 0.989 | locus YKL085W, strain MDH1 (second series), stronger effect = lower value 0.97 | locus YKL085W, strain MDH1, stronger effect = lower value 0.97 | locus YKL160W, strain elf1, stronger effect = lower value 0.95 | locus YKL190W, strain CNB1, stronger effect = lower value 0.98 | locus YKR026C, strain gcn3, stronger effect = lower value 1.02 | locus YKR091W, strain srl3, stronger effect = lower value 1.03 | locus YLL001W, strain dnm1, stronger effect = lower value 0.942 | locus YLL041C, strain sdh2, stronger effect = lower value 1.01 | locus YLR058C, strain SHM2, stronger effect = lower value 0.958 | locus YLR102C, strain apc9, stronger effect = lower value 0.992 | locus YLR113W, strain HOG1, stronger effect = lower value 0.923 | locus YLR258W, strain gsy2, stronger effect = lower value 0.92 | locus YLR268W, strain sec22, stronger effect = lower value 0.927 | locus YLR330W, strain CHS5, stronger effect = lower value 0.95 | locus YLR342W, strain FKS1, stronger effect = lower value 0.912 | locus YLR357W, strain rsc2, stronger effect = lower value 1.08 | locus YLR370C, strain arc18, stronger effect = lower value 0.972 | locus YLR371W, strain rom2, stronger effect = lower value 0.956 | locus YLR384C, strain iki3, stronger effect = lower value 1.04 | locus YML016C, strain PPZ1, stronger effect = lower value 0.988 | locus YML124C, strain tub3, stronger effect = lower value 0.996 | locus YMR078C, strain ctf18, stronger effect = lower value 0.966 | locus YMR125W, strain sto1, stronger effect = lower value 1.02 | locus YMR129W, stronger effect = lower value 0.929 | locus YMR231W, strain pep5, stronger effect = lower value 0.99 | locus YMR307W, strain GAS1, stronger effect = lower value 0.771 | locus YNL067W, strain RPL9B, stronger effect = lower value 0.985 | locus YNL183C, strain NPR1, stronger effect = lower value 0.876 | locus YNL209W, strain ssb2, stronger effect = lower value 0.991 | locus YNL233W, strain BNI4, stronger effect = lower value 0.902 | locus YNL248C, strain rpa49, stronger effect = lower value 0.908 | locus YNL322C, strain KRE1 (second series), stronger effect = lower value 0.977 | locus YNL322C, strain KRE1, stronger effect = lower value 0.99 | locus YNR049C, strain mso1, stronger effect = lower value 1.02 | locus YOL012C, strain htz1 1.71 | locus YOL147C, strain pex11, stronger effect = lower value 0.975 | locus YOR061W, strain CKA2, stronger effect = lower value 0.923 | locus YOR069W, strain VPS5, stronger effect = lower value 1 | locus YOR070C, strain gyp1, stronger effect = lower value 0.946 | locus YOR080W, strain dia2, stronger effect = lower value 1.02 | locus YOR083W, strain WHI5, stronger effect = lower value 0.904 | locus YOR136W, strain idh2, stronger effect = lower value 0.994 | locus YOR144C, strain elg1, stronger effect = lower value 0.954 | locus YOR231W, strain MKK1, stronger effect = lower value 0.901 | locus YOR265W, strain rbl2, stronger effect = lower value 0.997 | locus YOR290C, strain snf2, stronger effect = lower value 0.932 | locus YOR316C, strain cot1, stronger effect = lower value 0.981 | locus YPL106C, strain sse1, stronger effect = lower value 1.14 | locus YPL240C, strain hsp82, stronger effect = lower value 0.936 | locus YPL256C, strain CLN2, stronger effect = lower value 0.887 | locus YPR119W, strain clb2, stronger effect = lower value 1.01 | locus YPR141C, strain kar3, stronger effect = lower value 1 | locus YPR167C, strain met16, stronger effect = lower value 0.921 | strain wtn01, stronger effect = lower value 0.944
0.743 (active) and 0.898 (inactive): locus YJL095W, strain BCK1, stronger effect = lower value
